Columns and labels:
[1] = target: T1, Aspartate--tRNA(Asp/Asn) ligase (Mycobacterium tuberculosis (strain ATCC 25618 / H37Rv)) (UniProt P9WFW3); test: Assay for Asp RNA synthetase-1 from Mycobacterium tuberculosis; type: functional; parameters: scale not given: direction of the effect not stated beside the values; conditions: 30 µM; also: in the data most compounds retested in dose-response had high values
T1 sequence (whole entry): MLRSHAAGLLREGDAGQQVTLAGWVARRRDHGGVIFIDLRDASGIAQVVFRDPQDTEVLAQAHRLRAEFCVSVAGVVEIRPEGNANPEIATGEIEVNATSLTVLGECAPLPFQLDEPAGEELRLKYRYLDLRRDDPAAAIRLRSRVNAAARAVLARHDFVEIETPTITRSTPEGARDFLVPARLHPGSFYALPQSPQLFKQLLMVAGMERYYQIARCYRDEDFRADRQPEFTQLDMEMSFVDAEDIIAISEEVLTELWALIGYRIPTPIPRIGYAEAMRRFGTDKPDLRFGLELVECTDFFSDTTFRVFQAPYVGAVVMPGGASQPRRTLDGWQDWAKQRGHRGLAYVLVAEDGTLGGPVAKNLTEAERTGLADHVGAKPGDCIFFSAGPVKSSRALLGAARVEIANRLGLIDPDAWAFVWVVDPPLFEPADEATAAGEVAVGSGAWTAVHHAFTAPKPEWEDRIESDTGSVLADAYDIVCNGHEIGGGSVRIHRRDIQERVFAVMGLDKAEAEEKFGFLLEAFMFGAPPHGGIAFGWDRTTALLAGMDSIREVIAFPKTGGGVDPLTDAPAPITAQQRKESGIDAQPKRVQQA

[2] = target: Shiga toxin 2 (Escherichia coli O157:H7) (UniProt P09385+P09386); test: E. coli 0.157:H7 Shiga Toxin SOP - stx2 screening assay; type: functional; parameters: scale not given: direction of the effect not stated beside the values; conditions: 30 µM

SMILES | Percent Effect [1] | Percent Effect [2]
Cc1ccc(CN2Cc3nnn(C)c3C(COCCN(C)C)C2)s1 (stereo not drawn) | -3% | -6.76%
CCc1ccc(C(=O)N2CCCC(c3noc(CC)n3)C2)o1 (stereo not drawn) | -2.33% | 10.6%
O=C(CSC1CCc2ccccc2NC1=O)NCCO (stereo not drawn) | 0.805% | -11.3%
O=C(c1cc(C2CC2)[nH]n1)N1CCCC(n2cncn2)C1 (stereo not drawn) | -3.08% | 12.1%
CC(C)c1nc(C2CCCN(C(=O)Cc3cccnc3)C2)no1 (stereo not drawn) | -2.44% | 23.6%
Cn1cnc(S(=O)(=O)N2CCCC2)c1Cl | -1.03% | -7.1%
COCCCN(CCOC)C(=O)Nc1ccc(C)cc1C | 0.599% | 1.16%
Cc1noc2nc(C3CCN(CC4=CCCOC4)CC3)cc(C(F)F)c12 | 12.2% | -23.1%
NC(=O)CSCCC(=O)N1CCCC1c1ccsc1 (stereo not drawn) | -7.94% | 6.46%
Cc1cc(CN(C)C(=O)C2CCCN(C(=O)c3cccs3)C2)no1 (stereo not drawn) | 5.71% | -56.4%
Cc1cnn(CCNCC(=O)NCCOc2ccccc2)c1 | -2.67% | 18.2%
CCn1ncnc1C(NC(=O)CC1CCN(C(C)C)CC1)C1CC1 (stereo not drawn) | 1.82% | -13.7%
N#Cc1cccc(NC(=O)N[C@H](CO)c2ccccc2)c1 | 3.31% | -24.6%
CC(NC(=O)N(C)Cc1ccsc1)c1ccc2c(c1)NC(=O)CO2 (stereo not drawn) | -2.41% | 18.1%
Cc1cnc(Nc2nccnc2C2CCN(C)CC2)s1 | -3.37% | -20.6%
COc1cc(CN2CCN(c3cccc(OC)c3)C(=O)C2)cc(OC)c1 | -1.98% | -8.17%
CC(NC(=O)NCCCOC1CCCCC1)c1nncn1C (stereo not drawn) | -3.32% | -6.91%
O=C(N[C@@H]1CN(Cc2ccc3c(c2)OCO3)[C@@H]2CCCO[C@@H]21)C1CC1 | 5.97% | 9.3%
Cc1csc(N2CCN(C(=O)CCc3ccccn3)CC2)n1 | 5.27% | 20.4%
